The results in this text go back to PubChem BioAssay AID2685 (National Center for Advancing Translational Sciences (NCATS), 2010).

In all, about 320,000 compounds went through this assay and about 2,100 (0.66%) were called active. Roughly 53% stayed inconclusive and do not appear here. Calls come from the whole dose curve; as a rule, active = well fitted inhibition curve with a large enough effect in the signal ratio, with a control signal flat (not every such curve was filed as active); inconclusive = small, poorly fitted or top-dose-only effect, or effect the other way, or a change in a side signal; inactive = flat fitted curve, though single readings scatter; the % refers to the signal ratio. Many of the other results were omitted from the sample, so actives are more common in it than they were.
Potency is the fitted concentration of half-maximal effect.

The nature of the assay: qHTS Assay for Lipid Storage Modulators in Drosophila S3 Cells.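 For cell number change: cells counted by Cell Tracker Red CMTPX staining in the red channel.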 Particulars: BODIPY lipid droplet fluorescence, 18-24 h, cells fed with added oleic acid; cell number change: measured here: cell count max response; series mostly up to 46.1 µM. Summed up: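 Drosophila S3 cells loaded with oleic acid (400 uM, as added) and compounds at several concentrations; lipid droplets imaged by 488-nm laser-scanning cytometry, 500–530 nm intensity and object ratio to cell channel. Percent activity normalized to 20 uM Triacsin C.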
On the technique in general: In qHTS, concentration-response curves come from the screen itself.
Turning to `COc1ccc(S(=O)(=O)N(C)c2ccc(C(=O)N3CCCC3)cc2)cc1`, the Potency result was “inactive” and the cell number change is 18.3%.

On to `Nc1ccc(S(=O)(=O)NC2=NCCCCC2)cc1`, for which the Potency result was “inactive” and the cell number change was 11.2%.

Consider `S=c1[nH]nc(COc2ccc3ccccc3c2)o1`, for which the Potency result is “inactive” and the cell number change stood at -7.51%.

Regarding `CNC(=O)C(=O)Nc1cc2c3c(c1)CCC(=O)N3CCC2`, the Potency entry was “inactive” and the cell number change is -5.6%.

Take `CCOc1ccc(S(=O)(=O)N2CCCC(C(=O)NCc3ccncc3)C2)cc1C` (configuration not stated): the Potency result is “inactive” and the cell number change was 9.24%.

As to `Fc1cccc(NC(=S)N2CCc3ccccc32)c1`, the Potency result was “inactive” and the cell number change came out at -4.05%.

`O=C(Nc1ccc(N2CCN(C(=O)c3ccco3)CC2)cc1)c1ccco1`: the Potency entry is “inactive” and the cell number change was 25.3%.

Consider `O=C(CCN1C(=O)/C(=C\c2ccco2)SC1=S)Nc1ccc(C(=O)O)c(O)c1`, for which the Potency entry was “inactive” and the cell number change amounted to 1.15%.

As for `CCOC(=O)CCN`, the Potency entry is “inactive” and the cell number change was found to be 3.17%.

In the case of `CS(=O)(=O)N(CC(=O)NCC1CCCO1)c1cccc(Cl)c1` (configuration not stated), the Potency entry is “inactive”.

With `COc1cccc(-c2cc(C(=O)Nc3ccc(OC)c(OC)c3)no2)c1`, the Potency result is “inactive” and the cell number change is -25.5%.

In the case of `COc1ccc(CCNC(=O)CCCn2c(=O)c3cccn3c3cccnc32)c(OC)c1`, the Potency is 16.4 µM (active) and the cell number change was -19.3%.

`CCOc1ccc(S(=O)(=O)N2CCCC(C(=O)N3CCOCC3)C2)cc1Cl` (configuration not stated): the Potency entry was “inactive” and the cell number change was 16.4%.

In the case of `CCOc1ccc(NC(=O)CCC(=O)NNC(=O)c2ccc(Br)o2)cc1`, the Potency was 6.51 µM (active) and the cell number change is 5.86%.

For the molecule `Cc1cccc(CS(=O)(=O)c2ncc(Cl)c(C(=O)Nc3c(C)cccc3C)n2)c1`, the Potency entry was “inactive” and the cell number change turned out to be 14.9%.

`CCn1cc([N+](=O)[O-])c(C(=O)N2CCCCCC2)n1`: the Potency result is “inactive” and the cell number change was 11.5%.

Turning to `O=C(Oc1ccccc1)c1c(Cl)cccc1P(=O)(O)O`, the Potency was 3.66 µM (active) and the cell number change came to 3.12%.

As for `O=C(CN1CCN(CC(=O)Nc2ccccc2C(F)(F)F)CC1)Nc1ccccc1F`, the Potency result was “inactive”.

As for `O=[N+]([O-])c1ccc(Oc2ccc(OCc3ccccc3)cc2)nc1`, the Potency entry is “inactive” and the cell number change is -9.11%.

As for `O=C1CCCN1S(=O)(=O)c1ccccc1`, the Potency entry was “inactive” and the cell number change turned out to be -14.6%.

In the case of `COc1cccc(NC(=O)C2C3C=CC4(O3)C2C(=O)N(CCN2CCCCC2)C4C(=O)NC2CCCCC2C)c1` (configuration not stated), the Potency is 5.8 µM (active) and the cell number change was 14.4%.

With `O=S(=O)(c1ccccc1)c1nnn2c1nc(NC1CCN(Cc3ccccc3)CC1)c1cc(Cl)ccc12`, the Potency was 18.4 µM (active) and the cell number change is -5.44%.

For `O=[N+]([O-])c1cccc2c(S(=O)(=O)N3CCCCC3)cccc12`, the Potency entry is “inactive” and the cell number change was -7.14%.

Consider `COc1ccc(NC(=O)C(OC(=O)c2ccc([N+](=O)[O-])o2)c2ccccc2)cc1Cl` (configuration not stated), for which the Potency entry is “inactive” and the cell number change is 0.814%.

For `Cc1coc2c(C)c3oc(=O)c(CCC(=O)NCCC(=O)O)c(C)c3cc12`, the Potency entry is “inactive” and the cell number change is 7.91%.

For `CC1CCN(C(=O)C2CCCN(c3ncnc4c3nc3n4CCCCC3)C2)CC1` (configuration not stated), the Potency entry is “inactive” and the cell number change was -11.2%.

Turning to `Cc1nc2ccccc2n1Cc1ccccc1`, the Potency entry is “inactive” and the cell number change is -17%.

For the molecule `CCCNC(=O)Nc1cccc(NC(C)=O)c1`, the Potency entry was “inactive” and the cell number change stood at -9.94%.

For the molecule `O=C(c1ccncc1)N1CCN(C(=O)c2cccc3ccccc23)CC1`, the Potency result was “inactive” and the cell number change is 6.28%.

`O=c1[nH]c(=O)n(Cc2ccc(Oc3ccccc3)cc2)cc1Br`: the Potency is 18.4 µM (active) and the cell number change amounted to 18.3%.

As for `Cc1ccnc2nc(C(=O)Nc3nc(-c4ccccn4)cs3)nn12`, the Potency was 1.64 µM (active) and the cell number change is -16%.

Turning to `COc1ccc(N2CCN(CC(=O)c3ccccc3)CC2)cc1`, the Potency result was “inactive” and the cell number change is 8.26%.

`O=C(C1CCN(c2nnc(-n3cccc3)s2)CC1)N1CCCCC1`: the Potency entry is “inactive”.

Turning to `Cc1nnc2n1CCCCC2`, the Potency result is “inactive” and the cell number change is 4.65%.

Turning to `Cc1nn(CCC(=O)N2CCN(S(=O)(=O)c3ccccc3)CC2)c(C)c1C`, the Potency entry was “inactive” and the cell number change was 24.4%.

For the molecule `Cc1c(CNCCc2ccc(Cl)cc2)c(C(=O)O)c(C)n1Cc1ccccc1`, the Potency result was “inactive”.

Turning to `Cc1ccc(F)c(NC=C2C(=O)OC(C)(C)OC2=O)c1`, the Potency result is “inactive” and the cell number change is -13.4%.

Turning to `COc1ccc2nc(NC(=O)CCNC(=O)c3ccco3)sc2c1`, the Potency was 8.2 µM (active) and the cell number change is 15.7%.

Take `CCOC(=O)C1(Cc2ccccc2C(F)(F)F)CCN(C2CCN(C(C)=O)CC2)CC1`: the Potency result was “inactive” and the cell number change is 11.4%.

As for `O=C(NCC1CCCO1)c1ccc2c(c1)C(=O)N(C1CCCCC1)C2=O` (configuration not stated), the Potency result was “inactive” and the cell number change is 2.66%.

`CS(=O)(=O)c1ccccc1-c1nnc(NC(=O)c2ccc(S(=O)(=O)N3CCCC3)cc2)o1`: the outcome was “inactive [at 0.0737 µM]”.

For `COc1ccc(NC(=O)COc2ccc3c(c2)CCC3)cc1`, the Potency is 8.2 µM (active).

For `O=C1/C(=C/c2ccccc2F)SC(=S)N1CC(=O)N1CCCCC1c1cccnc1` (configuration not stated), the Potency is 7.31 µM (active) and the cell number change is -0.951%.

Turning to `N#Cc1ncc(Cc2ccccc2)nc1C#N`, the Potency was 7.31 µM (active) and the cell number change was -22.9%.

In the case of `O=C(COc1ccc2c(c1)CCC2)N1CCN(c2cccc(C(F)(F)F)c2)CC1`, the Potency entry is “inactive” and the cell number change was found to be 20.7%.

Turning to `O=C(O)CCc1ccc(-c2ccc(F)cc2)n1Cc1ccco1`, the Potency entry is “inactive” and the cell number change is -0.476%.

For the molecule `COc1cccc(-c2ccc3c(c2)S(=O)(=O)c2cccc(C(=O)O)c2C3=O)c1OC`, the Potency was 0.651 µM (active).

Turning to `CCCS(=O)(=O)N1CCC(C(=O)NCC2CCCO2)CC1` (configuration not stated), the Potency result was “inactive”.

Take `CCSc1nc2c(c(=O)[nH]c(=O)n2C)n1CC(O)COc1ccccc1` (configuration not stated): the Potency result was “inactive”.

Regarding `NC(=O)c1nsc(C(=O)N(CC(=O)NC2CCCCC2)Cc2ccc(F)cc2)c1N`, the Potency entry was “inactive”.

Consider `CC(=O)c1ccc(NC(=O)CCCN2C(=O)C(c3ccccc3)Oc3cccnc32)cc1` (configuration not stated), for which the Potency entry was “inactive” and the cell number change was -3.13%.

As to `Cc1ccc2c(CN3CC(C)CC(C)C3)cc(=O)oc2c1` (configuration not stated), the Potency was 1.16 µM (active) and the cell number change stood at 4.5%.

As for `CN(CC(=O)OCC(=O)c1c(N)n(C)c(=O)n(C)c1=O)S(=O)(=O)c1ccc(Cl)cc1`, the Potency entry was “inactive” and the cell number change is -11.5%.

Consider `O=C(COC(=O)C1CCN(c2ccc(C(F)(F)F)cn2)CC1)NCc1ccc(Cl)cc1Cl`, for which the Potency entry was “inactive” and the cell number change was determined as 7.81%.

In the case of `Cc1ccccc1CSCCNC(=O)CSCc1ccc([N+](=O)[O-])cc1`, the Potency result was “inactive” and the cell number change is -11.7%.

Take `Cc1cc(OC(C)C(=O)N2CCN(c3ccccc3)CC2)c2c(C)c(C)c(=O)oc2c1` (configuration not stated): the Potency result is “inactive” and the cell number change is 5.19%.

In the case of `O=C(O)c1cc(-c2ccccc2Cl)n(-c2ccccc2)n1`, the Potency entry is “inactive” and the cell number change was 19.7%.

As for `Cn1c(=O)c2sccc2n2c(CCCC(=O)Nc3ccc(F)cc3F)nnc12`, the Potency was 9.2 µM (active) and the cell number change came out at -23.8%.

Regarding `CCOc1ccccc1N1CC(C(=O)N2CCOCC2)CC1=O` (configuration not stated), the Potency result was “inactive” and the cell number change turned out to be 13.3%.

For the molecule `Cc1cccc(OCC(=O)N=Nc2c(O)[nH]c3ccc([N+](=O)[O-])cc23)c1`, the Potency entry is “inactive” and the cell number change came out at -0.974%.

As for `O=C(COc1ccccc1[N+](=O)[O-])Nc1cc(C(=O)O)cc(C(=O)O)c1`, the Potency entry was “inactive” and the cell number change is -6.55%.
